From PubChem BioAssay (NCATS) come the findings set out here.

Assay [1] is described as follows: qHTS for Inhibitors of Plasmodium falciparum (DD2) proliferation (AID 504314).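 Further: parasite DNA measured by SYBR Green fluorescence after red cell lysis; plate controls were DMSO vehicle for no effect and artemisinin wells for full effect.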 Summed up:
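Erythrocytes infected with P. falciparum Dd2 (0.3% parasitemia, 2.5% hematocrit) exposed to compound 72 h at 37C, 5% CO2. Parasite DNA quantified by SYBR Green fluorescence after saponin/Triton lysis overnight; normalized to 0.29 uM artemisinin and DMSO.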

Assay [2] is described as follows: qHTS for Inhibitors of Plasmodium falciparum (GB4) proliferation (AID 504315). Further: nearly all actives have a fitted effect of over 50% in size. Further: potency means the concentration at half of the fitted maximal effect. The essentials: (§1)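 Erythrocytes infected with P. falciparum line (0.3% parasitemia, 2.5% hematocrit final) incubated with compounds 72 h at 37 °C, 5% CO2; SYBR Green lysis buffer added, fluorescence read next day. Normalized to 0.29 uM artemisinin and DMSO.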
In general terms: Quantitative high-throughput screening tests each substance at several concentrations.

Assay [3] is described as follows: qHTS for Inhibitors of Plasmodium falciparum (7G8) proliferation (AID 504316).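 Further: series mostly up to about 6.7 µM; 0% = DMSO vehicle and -100% = 0.29 µM artemisinin full kill; nearly all actives have a fitted effect of over 65% in size.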 Summed up:
as §1

Assay [4] is described as follows: qHTS for Inhibitors of Plasmodium falciparum (HB3) proliferation (AID 504318).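 Further: 0% = DMSO vehicle and -100% = artemisinin control; nearly all actives have a fitted effect of over 60% in size.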 Summed up:
as §1

A short description of assay [5]: qHTS for Inhibitors of Plasmodium falciparum (CP250) proliferation (AID 504320).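 Further: plate controls were DMSO vehicle for no effect and 0.29 µM artemisinin control for full effect.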 Summed up:
as §1

Assay [6] addresses Atrial natriuretic peptide receptor 1 (Homo sapiens) (UniProt P16066). Briefly: Natriuretic polypeptide receptor (hNpr1) antagonism - Pilot CMLD screen (AID 1347052; calls by dose curve;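 further: HEK293 cells with hNpr1 stimulated by hNppA peptide at 0.1 nM; cGMP level read as GloSensor luciferase luminescence after agonist stimulation; series mostly up to about 9.2 µM; on the % scale 0 is the no-effect control and ±100 the full control effect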).

Records with an inconclusive call do not appear. Some structures have more than one record in an assay (separate samples or runs), and their calls can disagree. The source made the active and inactive calls. Unless noted, the call rests on the fitted dose curve; in most records, active means well fitted curve in the direction sought with a large enough effect; inconclusive means small, poorly fitted or top-dose-only effect, or another doubt; inactive means no such curve, though single readings can be large; an effect the other way counts as inactive or inconclusive.

Chain of Atrial natriuretic peptide receptor 1 (Homo sapiens) (P16066 whole entry, looked up): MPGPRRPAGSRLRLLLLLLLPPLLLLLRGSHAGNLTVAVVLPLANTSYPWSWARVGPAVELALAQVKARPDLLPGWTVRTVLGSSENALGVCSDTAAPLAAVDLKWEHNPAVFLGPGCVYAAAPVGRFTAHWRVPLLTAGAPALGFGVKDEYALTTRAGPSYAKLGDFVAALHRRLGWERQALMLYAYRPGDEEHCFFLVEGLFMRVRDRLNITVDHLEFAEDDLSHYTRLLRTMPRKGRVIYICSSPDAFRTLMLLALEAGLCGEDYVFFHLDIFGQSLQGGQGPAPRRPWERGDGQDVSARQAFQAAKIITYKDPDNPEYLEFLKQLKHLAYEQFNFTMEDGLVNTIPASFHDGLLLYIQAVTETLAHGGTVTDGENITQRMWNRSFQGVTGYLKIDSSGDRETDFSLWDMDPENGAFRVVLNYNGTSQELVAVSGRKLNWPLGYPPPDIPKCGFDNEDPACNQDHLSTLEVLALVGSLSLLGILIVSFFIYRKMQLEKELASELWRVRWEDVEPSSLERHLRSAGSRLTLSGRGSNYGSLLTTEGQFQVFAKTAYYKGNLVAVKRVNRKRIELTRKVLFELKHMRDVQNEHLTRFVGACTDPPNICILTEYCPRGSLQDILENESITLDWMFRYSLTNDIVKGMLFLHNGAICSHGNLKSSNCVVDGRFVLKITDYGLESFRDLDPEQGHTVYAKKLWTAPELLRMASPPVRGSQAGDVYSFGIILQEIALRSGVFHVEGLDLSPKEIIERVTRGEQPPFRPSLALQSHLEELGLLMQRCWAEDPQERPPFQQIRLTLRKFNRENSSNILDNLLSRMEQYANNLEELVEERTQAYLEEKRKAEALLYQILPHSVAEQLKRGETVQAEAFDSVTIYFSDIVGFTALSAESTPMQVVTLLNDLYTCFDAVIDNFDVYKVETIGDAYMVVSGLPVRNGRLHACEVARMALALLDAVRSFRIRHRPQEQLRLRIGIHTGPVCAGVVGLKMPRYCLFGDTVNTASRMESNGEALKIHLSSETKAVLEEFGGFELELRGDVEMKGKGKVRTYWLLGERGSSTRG

Turning to `C=C(C(C)=O)C(O)c1cccc(OC)c1` (configuration not stated), the Potency result in assay [1], in assay [2], in assay [3], in assay [4], in assay [5] and in assay [6] was “inactive” in each case.

Consider `C[C@H]1CC[C@H]2C(=O)O[C@H](CO)CN2[C@H]1c1ccc(Br)cc1`, for which the Potency result in assay [1], in assay [2], in assay [3], in assay [4], in assay [5] and in assay [6] was “inactive” each time.

`COC(=O)C(Cc1cc(Br)c(OC)c(Br)c1O)=NO`: the Potency entry in assay [1], in assay [2], in assay [3], in assay [4], in assay [5] and in assay [6] was “inactive” in each case.

For the molecule `CCOC(=O)NN=C1C[C@@H](O)[C@@H](O)[C@@H]2[C@H]3C(=O)N([C@@H](C)c4ccccc4)C(=O)[C@@H]3CC[C@H]12`, the Potency result in assay [1], in assay [2], in assay [3], in assay [4], in assay [5] and in assay [6] was “inactive” throughout.

Take `CC1=C[C@@H](C)OC2(C1)C(=O)N(CC1CC1)c1cccc(Br)c12` (some centres not stated): the Potency entry in assay [1], in assay [2], in assay [3], in assay [4], in assay [5] and in assay [6] was “inactive” each time.

As for `COc1cc(C(NC(=O)C(F)(F)F)c2cc3ccccc3o2)cc(OC)c1OC` (configuration not stated), the Potency result in assay [1], in assay [2], in assay [3], in assay [4], in assay [5] and in assay [6] was “inactive” each time.

On to `COC[C@H]1O[C@]2(c3ccccc3)CO[C@@H]1[C@@H](C=Cc1ccccc1)C2`, for which the Potency entry in assay [1], in assay [2], in assay [3], in assay [4], in assay [5] and in assay [6] was “inactive” in each case.

Consider `COC(=O)C1=C(C(=O)OC)[C@@H]2N(C)c3ccc(OC)cc3[C@@]23C[C@@H](C(=O)OC)N(C(=O)c2cc(C)oc2C)C3=N1`, for which the Potency entry in assay [1], in assay [2], in assay [3], in assay [4], in assay [5] and in assay [6] was “inactive” throughout.

As to `C[C@@H]1C=CCCO[C@]12C(=O)Nc1ccccc12`, the Potency result in assay [1], in assay [2], in assay [3], in assay [4], in assay [5] and in assay [6] was “inactive” in each case.

Turning to `C(=Cc1nc(-c2ccccc2)oc1Nc1ccc2ccccc2c1)c1ccccc1`, the Potency result in assay [1], in assay [2], in assay [3], in assay [4], in assay [5] and in assay [6] was “inactive” in each case.

Turning to `CCOC(=O)N1C2=NC(C(=O)OC)=C(C(=O)OC)[C@@H]3Nc4ccccc4[C@]23C[C@H]1C(=O)OC`, in assay [1], the activity, negative = inhibition is -0.255% [at 1.12 µM] (inactive). Also, the Potency in assay [2] was 1.9 µM (active) and inactive. Besides, the Potency result in assay [3], in assay [4], in assay [5] and in assay [6] was “inactive” in each case.

Regarding `CCOC(=O)CN1C(=O)N[C@@H](c2cccc(C(F)(F)F)c2)[C@H](C(C)=O)[C@H]1C`, the Potency entry in assay [1], in assay [2], in assay [3], in assay [4], in assay [5] and in assay [6] was “inactive” throughout.

On to `C=CCN1C(=O)C2(CC(C)=C[C@@H](C)O2)c2c(Br)cccc21` (some centres not stated), for which the Potency entry in assay [1], in assay [2], in assay [3], in assay [4], in assay [5] and in assay [6] was “inactive” in each case.

Take `CCCCc1nc2c(c3c1C[C@H](C)OC3)CN(S(=O)(=O)CCCC)CC2`: the Potency entry in assay [1], in assay [2], in assay [3], in assay [4], in assay [5] and in assay [6] was “inactive” in each case.

As to `COc1ccc2c(c1)O[C@@H](c1ccc3c(c1)OCO3)[C@H](O)C2=O`, the Potency entry in assay [1], in assay [2], in assay [3], in assay [4], in assay [5] and in assay [6] was “inactive” each time.

Regarding `CC#CCN1C(=O)N(C)C(c2ccccc2)C(C(=O)OC)=C1C` (configuration not stated), the Potency result in assay [1], in assay [2], in assay [3], in assay [4], in assay [5] and in assay [6] was “inactive” each time.

Take `CC[C@H](C)[C@@H](NC(=O)O[C@H]1C(=O)c2ccc(OC)cc2O[C@@H]1c1ccc2c(c1)OCO2)C(=O)OC`: the Potency entry in assay [1], in assay [2], in assay [3], in assay [4], in assay [5] and in assay [6] was “inactive” in each case.

As for `C=CCNC(=O)N1CCc2nc(CCCC)c3c(c2C1)CO[C@@H](C)C3`, the Potency entry in assay [1], in assay [2], in assay [3], in assay [4], in assay [5] and in assay [6] was “inactive” in each case.

Turning to `C=CC[C@@H]1C=C[C@H](ON=C[C@@H](C)[C@H](OCc2ccccc2)C(C)C)[C@H](CO)O1`, the Potency result in assay [1], in assay [2], in assay [3], in assay [4], in assay [5] and in assay [6] was “inactive” throughout.

`CCN1C(=O)N(C)C(c2ccccc2)C(C(=O)OC)=C1C` (configuration not stated): the Potency result in assay [1], in assay [2], in assay [3], in assay [4], in assay [5] and in assay [6] was “inactive” throughout.

For the molecule `O=C1CCCC=C1C(O)COCc1ccccc1` (configuration not stated), the Potency result in assay [1], in assay [2], in assay [3], in assay [4], in assay [5] and in assay [6] was “inactive” throughout.

On to `CC=CCCN1C=C(C(C)=O)C(c2ccccc2)NC1=O` (configuration not stated), for which the Potency entry in assay [1], in assay [2], in assay [3], in assay [4], in assay [5] and in assay [6] was “inactive” each time.

For `COc1ccc2c(c1)O[C@H](c1ccc3c(c1)OCO3)[C@@H](OC(=O)Nc1ccc(C)c(Br)c1)C2=O`, the Potency result in assay [1], in assay [2], in assay [3], in assay [4], in assay [5] and in assay [6] was “inactive” throughout.

For `Cc1noc(C)c1S(=O)(=O)N1CCc2nc(COc3ccccc3)c3c(c2C1)CO[C@@H](C)C3`, the Potency entry in assay [1], in assay [2], in assay [3], in assay [4], in assay [5] and in assay [6] was “inactive” in each case.

Regarding `C=CCN1c2ccccc2[C@]23CCC(=O)N(CC(=O)OC)C2=NC(C(=O)OC)=C(C(=O)OC)[C@H]13`, the Potency result in assay [1], in assay [2], in assay [3], in assay [4], in assay [5] and in assay [6] was “inactive” in each case.

Regarding `C#CCN1C(=O)[C@@]2(CC(C)=CC[C@@H](C)O2)c2ccccc21`, the Potency entry in assay [1], in assay [2], in assay [3], in assay [4], in assay [5] and in assay [6] was “inactive” in each case.

As to `OC[C@H]1O[C@H](c2ccccc2)C=C[C@H]1O`, the Potency entry in assay [1], in assay [2], in assay [3], in assay [4], in assay [5] and in assay [6] was “inactive” throughout.
